Our source for the growth values is PubChem BioAssay (NCI).

About 83,000 compounds went through this panel and 20% of them were active in at least one assay; those are over-represented in the sample as a whole.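 Cell lines were cultured in 96-well plates, exposed to a single compound concentration, and assessed for percent growth 48 hours later.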 The source made the active and inactive calls.

This test relates to SW-620 colon. Nature of the test: NCI-60 one-dose screen, 48 h (100 = growth as untreated, 0 = no growth, -100 = all killed). The note with it: 10 µM unless noted. As to the method:
Growth inhibition of the SW-620 human tumor cell line is measured as a screen for anti-cancer activity. Cells are grown in 96 well plates and exposed to the test compound for 48 hours. Compounds are tested at a single concentration, which is 10^-5 M for most compounds. The reported endpoint is percent growth (GI% or GIPRCNT), where numbers from 0 - 100% represent growth inhibition, and numbers from -100% - 0 represent cell death. For example, a value of 40 represents 60% growth inhibition. A value of 0 means no net growth occurred over the course of the experiment. A value of -40 indicates 40% of cells at the beginning of the experiment died by the end of the experiment. A value of -100 means all cells are dead at the end of the experiment.
NCI-60 Human Tumor Cell Lines Screen was performed using the standard one-dose NCI protocol, which is described in more detail at https://dtp.cancer.gov/discovery_development/nci-60/default.htm.
Compounds with GIPRCNT values below 10 were considered active. Activity score was based on GIPRCNT using the following formula: […]
Score is 0 for GIPRCNT values of 100 or above, 50 for GIPRCNT values of 0, and 100 for GIPRCNT values of -100.
Turning to `N#CC1=C(N)Oc2c(c(=O)[nH]c3ccc(Cl)cc23)C12C(=O)c1ccccc1C2=O`, the growth was 86.5% (inactive).
As for `CS(=O)(=O)Nc1cc(-c2ccc3ncnc(Nc4ccc5c(cnn5Cc5ccc(F)cc5)c4)c3c2)cnc1Cl`, the growth was 43.1% (inactive).
On to `CCOC(=O)n1cc(-c2nonc2-c2cn(C(=O)OCC)c3ccc(Br)cc23)c2ccccc21`, for which the growth is 85.8% (inactive).
Next, `Cc1cc(=O)oc2cc(OCc3nn4c(Nc5nc6ccccc6s5)c(-c5ccccc5)nc4s3)ccc12`: 85.3% (inactive); `COc1ccc(CNc2c3ccccc3nc3ccccc23)cc1`: 25.6% (inactive); `O=c1c2cccc3c(N4CCCC4)ccc(c32)c2nc3ccccc3n12`: 59.5% (inactive).
On to `C=C(CBr)[C@@H]1CC[C@]2(C(=O)O)CC[C@]3(C)[C@H](CC[C@@H]4[C@@]5(C)CCC(=O)C(C)(C)[C@@H]5CC[C@]43C)[C@@H]12`, for which the growth was 85.5% (inactive).
Next, `O=C1NC2(Nc3ccccc31)C(=O)Nc1c(Cl)cc(Cl)cc12` (stereo not given): 100% (inactive); `O=C(Nc1cccc(-c2ccc(N3CCOCC3)nn2)c1)Nc1cccc(C(F)(F)F)c1`: 110% (inactive); `O=C(c1ccccc1)c1ccc(C2CCCCC2)cc1`: 93.4% (inactive).
Consider `CC1OC(n2c3ccccc3c3c4c(c5c6ccccc6[nH]c5c32)C(=O)N(CCN2CCCC2)C4=O)CC(O)C1O` (stereo not given), for which the growth is 17.7% (inactive).
The value for `O=C(O)c1cn(C2CC2)c2cc(N3CCN(Cc4ccc5ccccc5c4O)CC3)c(F)cc2c1=O` was 36.1% (inactive); that for `COc1ccc(C(O)c2cc3c(N)c(C(=O)Nc4cccc(Br)c4)sc3nc2C)cc1` (stereo not given) was 23.7% (inactive); that for `O=C(/C=C/c1cccc(Cl)c1)c1cccc(OCCCOc2cccc(C(=O)/C=C/c3cccc(Cl)c3)c2)c1` was 90.7% (inactive).
Next, `CCN1C(=O)N(CC)C2C1NN=c1s/c(=C\c3ccccc3F)c(=O)n12` (stereo not given): 18.2% (inactive); `CCN1C(=S)N(c2ccccc2)C2NC(=S)N(/N=C/C=C/c3ccccc3OC)C21` (stereo not given): 18.3% (inactive); `OCCn1cc(-c2nc(-c3c[nH]c4ncccc34)cs2)c2cc(F)ccc21`: 57.9% (inactive).
The value for `CCCCNC(=O)Oc1ccc(/C(=C(/C)Cc2ccc(OC)cc2)c2ccc(OCCN(CC)CC)cc2)cc1` was 93.3% (inactive); that for `Fc1ccc(CNc2c3ccccc3nc3ccccc23)c(F)c1` was 29.8% (inactive); that for `O=C(/C=C/c1ccco1)Nc1ncc(Cc2cccc(C(F)(F)F)c2)s1` was 18.4% (inactive).
For the compound `CCOC(=O)c1cc(C(=O)c2cc(OC)c(OC)c(OC)c2)n2ncccc12`, the growth was 33.6% (inactive).
The value for `O=C1/C(=C/c2ccc([N+](=O)[O-])cc2)COc2ccc(O)cc21` was -11.7% (active); that for `O=C(Nc1ccc(Oc2cccc(Cl)c2)c(Cl)c1)c1cnccn1` was 22.7% (inactive); that for `COc1cc2ncnc(Nc3ccc(S(=O)(=O)Nc4cc(C)on4)cc3)c2cc1OCCCN1CCN(c2ccc(F)cc2)CC1` was 100% (inactive).
The value for `COc1c(C(=O)Nc2ccc(C)c(Br)c2)ccc2ccccc12` was 81.1% (inactive); that for `O=c1c2cnn(-c3ccccc3)c2n2c(CN3CCOCC3)nnc2n1-c1ccccc1` was 110% (inactive); that for `CC(=O)c1c(C)nc(SCC(=O)Nc2cccc(O)c2)n1-c1ccc(Cl)cc1` was 87.3% (inactive).
The value for `CCSc1nc2scc(C)c2c(=O)[nH]1` was 104% (inactive); that for `CCOC(=O)c1c(NC(=O)c2ccc(Cl)cc2)sc2c(CN(C)C)c(O)ccc12` was 28.1% (inactive); that for `NC(=O)c1cc(I)ccc1NC(=O)/C=C/c1ccccc1` was 9.63% (active).
Regarding `O=C(c1ccncc1)N1N=C(c2ccc(Cl)cc2)C[C@H]1c1cn(-c2ccccc2)nc1-c1ccccc1`, the growth was 101% (inactive).
Next, `CCc1ccccc1-n1c(-c2ccc(OC)cc2)cc(-c2ccc(OC)cc2)c(C#N)c1=O`: 93.9% (inactive); `CCOC(=O)c1csc(NC(=O)COc2ccc(/C=C3\Oc4ccccc4C3=O)cc2)n1`: 105% (inactive); `Cn1ccnc1C(=O)/C=C/c1ccc(C(=O)Nc2ccccc2O)cc1`: 10.3% (inactive).
Next, `COc1ccc(Nc2nnc(-c3ccc(OC)c(OC)c3)o2)cc1`: 97.7% (inactive); `CCCCNCCCCCNc1cc(OC)cc2cccnc12`: 100% (inactive); `COc1ccc(NC2=C(I)C(=O)c3ncccc3C2=O)cc1`: -60.6% (active).
Consider `C#CCOc1ccc2ncnc(Nc3ccc(NC(=O)C=C)cc3)c2c1`, for which the growth was -45.8% (active).
The value for `COc1ccc(C2=C(Nc3ccc(C(=O)Nc4ccccc4)cc3)C(=O)N(C)C2=O)cc1` was 106% (inactive); that for `COc1ccc(Nc2nc(-c3cc(O)c(C)c(C)c3O)cs2)cc1` was 70.6% (inactive).
